Results: the supplement of paper PMC9254222
The full ranking holds about 1,100 compounds; the median of “Wnt reporter firefly/Renilla luciferase ratio relative to plate median” is about 1.1, and the highest 2% start at about 1.6. The full list was thinned out, with the highest values kept by preference.

System: HEK293T (UBE3A T485A transfected, BAR Wnt reporter)
Assay: Wnt reporter firefly/Renilla luciferase ratio relative to plate median (fold (linear ratio)); higher = more Wnt/beta-catenin reporter activation
Settings: 24 h
Outline: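 Wnt activity (firefly/Renilla ratio) and cell health (raw Renilla) were read with Dual-Glo luciferase and median-centred plate by plate. HEK293T cells, at 4500 cells/well in white 384-well plates with DMEM plus 10% FBS at 37°C and 5% CO2, carried a transfected BAR firefly luciferase Wnt reporter, TK-Renilla and an expression plasmid. The chemicals were applied by robot at 0.01–100 uM for 24 h, beginning four hours after transfection, and results were averaged across four biological replicates.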

## O=[N+]([O-])C(CO)(CO)CO [2-(Hydroxymethyl)-2-nitro-1,3-propanediol]
concentration: 0.1 uM
  Wnt reporter firefly/Renilla luciferase ratio: 0.982
concentration: 1 uM
  Wnt reporter firefly/Renilla luciferase ratio: 1.11
concentration: 10 uM
  Wnt reporter firefly/Renilla luciferase ratio: 1.27
concentration: 100 uM
  Wnt reporter firefly/Renilla luciferase ratio: 1.27

## CNCc1ccc(NC(=O)c2c[nH]c3c2C(=O)CCC3)cc1
concentration: 0.1 uM
  Wnt reporter firefly/Renilla luciferase ratio: 1.24
concentration: 1 uM
  Wnt reporter firefly/Renilla luciferase ratio: 1.06
concentration: 10 uM
  Wnt reporter firefly/Renilla luciferase ratio: 1.69
concentration: 100 uM
  Wnt reporter firefly/Renilla luciferase ratio: 0.318

## CCOCCOCCOCCO [2-[2-(2-Ethoxyethoxy)ethoxy]ethanol]
concentration: 0.1 uM
  Wnt reporter firefly/Renilla luciferase ratio: 0.979
concentration: 1 uM
  Wnt reporter firefly/Renilla luciferase ratio: 0.929
concentration: 10 uM
  Wnt reporter firefly/Renilla luciferase ratio: 1.01
concentration: 100 uM
  Wnt reporter firefly/Renilla luciferase ratio: 1.62

## [Cl-].c1ccc(C[n+]2cccc3ccccc32)cc1 [1-Benzylquinolinium chloride]
concentration: 0.1 uM
  Wnt reporter firefly/Renilla luciferase ratio: 0.993
concentration: 1 uM
  Wnt reporter firefly/Renilla luciferase ratio: 0.903
concentration: 10 uM
  Wnt reporter firefly/Renilla luciferase ratio: 1.05

## NC(=O)N/N=C/c1ccc([N+](=O)[O-])o1 [Nitrofurazone]
concentration: 0.1 uM
  Wnt reporter firefly/Renilla luciferase ratio: 1.22
concentration: 1 uM
  Wnt reporter firefly/Renilla luciferase ratio: 1.02
concentration: 10 uM
  Wnt reporter firefly/Renilla luciferase ratio: 0.506
concentration: 100 uM
  Wnt reporter firefly/Renilla luciferase ratio: 0.32

## CCCCc1ccc2c(n1)[C@@H](c1ccc(OC)cc1C[C@H](C)C(=O)[O-])[C@H](C(=O)[O-])[C@H]2c1ccc2c(c1)OCO2.[Na+].[Na+]
concentration: 0.1 uM
  Wnt reporter firefly/Renilla luciferase ratio: 1.37
concentration: 1 uM
  Wnt reporter firefly/Renilla luciferase ratio: 1.08
concentration: 10 uM
  Wnt reporter firefly/Renilla luciferase ratio: 1.18
concentration: 100 uM
  Wnt reporter firefly/Renilla luciferase ratio: 0.429

## CC[C@H](c1ccc(O)cc1)[C@@H](CC)c1ccc(O)cc1 [meso-Hexestrol]
concentration: 0.1 uM
  Wnt reporter firefly/Renilla luciferase ratio: 0.858
concentration: 1 uM
  Wnt reporter firefly/Renilla luciferase ratio: 1.05
concentration: 10 uM
  Wnt reporter firefly/Renilla luciferase ratio: 0.711
concentration: 100 uM
  Wnt reporter firefly/Renilla luciferase ratio: 0.0535

## Nc1ncn([C@@H]2O[C@H](CO)[C@@H](O)[C@H]2O)c(=O)n1 [5-azacytidine]
concentration: 0.01 uM
  Wnt reporter firefly/Renilla luciferase ratio: 1.01
concentration: 0.1 uM
  Wnt reporter firefly/Renilla luciferase ratio: 1.52
concentration: 1 uM
  Wnt reporter firefly/Renilla luciferase ratio: 1.36
concentration: 10 uM
  Wnt reporter firefly/Renilla luciferase ratio: 0.213
concentration: 100 uM
  Wnt reporter firefly/Renilla luciferase ratio: 2.42

## O=C(CCCN1CCC(O)(c2ccc(Cl)cc2)CC1)c1ccc(F)cc1 [Haloperidol]
concentration: 0.1 uM
  Wnt reporter firefly/Renilla luciferase ratio: 1.01
concentration: 1 uM
  Wnt reporter firefly/Renilla luciferase ratio: 0.984
concentration: 10 uM
  Wnt reporter firefly/Renilla luciferase ratio: 0.916
concentration: 100 uM
  Wnt reporter firefly/Renilla luciferase ratio: 0.572

## O=c1nc(-c2ccc(C(F)(F)F)cc2)[nH]c2c1CSCC2
concentration: 0.01 uM
  Wnt reporter firefly/Renilla luciferase ratio: 0.923
concentration: 0.1 uM
  Wnt reporter firefly/Renilla luciferase ratio: 0.688
concentration: 1 uM
  Wnt reporter firefly/Renilla luciferase ratio: 0.648
concentration: 10 uM
  Wnt reporter firefly/Renilla luciferase ratio: 0.664
concentration: 100 uM
  Wnt reporter firefly/Renilla luciferase ratio: 0.578

## NC(=O)N1c2ccccc2C=Cc2ccccc21 [Carbamazepine]
concentration: 0.1 uM
  Wnt reporter firefly/Renilla luciferase ratio: 1.35
concentration: 1 uM
  Wnt reporter firefly/Renilla luciferase ratio: 0.977
concentration: 10 uM
  Wnt reporter firefly/Renilla luciferase ratio: 0.997
concentration: 100 uM
  Wnt reporter firefly/Renilla luciferase ratio: 0.929

## CCCCCCCCCC(=O)O [Decanoic acid]
concentration: 0.1 uM
  Wnt reporter firefly/Renilla luciferase ratio: 1.43
concentration: 1 uM
  Wnt reporter firefly/Renilla luciferase ratio: 1.04
concentration: 10 uM
  Wnt reporter firefly/Renilla luciferase ratio: 1.39
concentration: 100 uM
  Wnt reporter firefly/Renilla luciferase ratio: 0.794

## CCCCCC(=O)O [Hexanoic acid]
concentration: 0.1 uM
  Wnt reporter firefly/Renilla luciferase ratio: 1.02
concentration: 1 uM
  Wnt reporter firefly/Renilla luciferase ratio: 0.926
concentration: 10 uM
  Wnt reporter firefly/Renilla luciferase ratio: 1.05
concentration: 100 uM
  Wnt reporter firefly/Renilla luciferase ratio: 1.27

## CS(=O)(=O)O.Cc1nccn1-c1ccc(Sc2cccc(C3(C(N)=O)CCOCC3)c2)cc1
concentration: 0.1 uM
  Wnt reporter firefly/Renilla luciferase ratio: 1.01
concentration: 1 uM
  Wnt reporter firefly/Renilla luciferase ratio: 0.73
concentration: 10 uM
  Wnt reporter firefly/Renilla luciferase ratio: 0.387
concentration: 100 uM
  Wnt reporter firefly/Renilla luciferase ratio: 0.282

## O=C(NO)C1(NS(=O)(=O)c2ccc(Oc3ccc(F)cc3)cc2)CCOCC1
concentration: 0.1 uM
  Wnt reporter firefly/Renilla luciferase ratio: 1.18
concentration: 1 uM
  Wnt reporter firefly/Renilla luciferase ratio: 0.992
concentration: 10 uM
  Wnt reporter firefly/Renilla luciferase ratio: 0.736
concentration: 100 uM
  Wnt reporter firefly/Renilla luciferase ratio: 0.244

## CCOCCO [2-Ethoxyethanol]
concentration: 0.1 uM
  Wnt reporter firefly/Renilla luciferase ratio: 1.04
concentration: 1 uM
  Wnt reporter firefly/Renilla luciferase ratio: 1.01
concentration: 10 uM
  Wnt reporter firefly/Renilla luciferase ratio: 1.18
concentration: 100 uM
  Wnt reporter firefly/Renilla luciferase ratio: 1.25

## CCCC(=O)O [Butanoic acid]
concentration: 0.1 uM
  Wnt reporter firefly/Renilla luciferase ratio: 1.31
concentration: 1 uM
  Wnt reporter firefly/Renilla luciferase ratio: 1
concentration: 10 uM
  Wnt reporter firefly/Renilla luciferase ratio: 1.12
concentration: 100 uM
  Wnt reporter firefly/Renilla luciferase ratio: 1.62

## CC#C[C@]1(O)CC[C@H]2[C@@H]3CCC4=CC(=O)CCC4=C3[C@@H](c3ccc(N(C)C)cc3)C[C@@]21C [Mifepristone]
concentration: 0.1 uM
  Wnt reporter firefly/Renilla luciferase ratio: 0.957
concentration: 1 uM
  Wnt reporter firefly/Renilla luciferase ratio: 0.893
concentration: 10 uM
  Wnt reporter firefly/Renilla luciferase ratio: 0.624
concentration: 100 uM
  Wnt reporter firefly/Renilla luciferase ratio: 0.0932
